# Laboratory results from the supplement of paper PMC8183993.
# Values joined by “and” are separate entries in the source; they are usually repeats but may differ in a detail not shown here. Identical values can stand only once. Counter-ions that a name gives are not always drawn. ± gives the standard deviation of the averaged measurements. In all, about 3,100 compounds were measured (“mean cytoplasmic OPP incorporation (global translation) relative to DMSO”: median about 100, lowest 2% from about 56 on). For the sample, the lowest values were picked, then their nearest neighbours and some compounds at random.
# System: U2OS
# Assay: mean cytoplasmic OPP incorporation (global translation) relative to DMSO (% of DMSO); higher = more protein synthesis
# Conditions: 10 µM; 24 h
# Description: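 Primary image-based screen in U2OS cells: compounds at 10 uM for 24 h, then a 1 h o-propargyl-puromycin (OPP) pulse, click labelling, and high-throughput microscopy. Mean cytoplasmic OPP intensity and nuclei count were normalised to DMSO wells within each plate (DMSO = 100) and averaged over triplicate plates.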
row,Structure (SMILES),mean cytoplasmic OPP incorporation
1,CC(C)(C)n1nc(-c2cccc3ccccc23)c2c(N)ncnc21 [1-Naphthyl PP1],93
2,Cc1ccccc1-n1c(Cn2nc(-c3cccc(O)c3)c3c(N)ncnc32)nc2cccc(C)c2c1=O,102
3,CC(C)n1nc(-c2ccc3oc(N)nc3c2)c2c(N)ncnc21,53.5 ± 16
4,C[C@H](Cn1cnc2c(N)ncnc21)OCP(=O)(O)O [Tenofovir (Viread)],99.5
5,CC(C)n1nc(-c2cc3cc(O)ccc3[nH]2)c2c(N)ncnc21 [Torkinib (PP242)],52.5
6,CCO/C(O)=C1\C(C)=NC(c2ccccc2)=C(C(=O)OCc2ccc([N+](=O)[O-])cc2)C1C#Cc1ccccc1 (stereo not given),108
7,CC1=C(/C=C/C(C)=C\C=C\C(C)=C\C(=O)O)C(C)(C)CCC1 [9-cis Retinoic acid],96.4
8,"Nc1ccc(CC(CC(=O)O)C(=O)O)cc1 [4-Amino-D, L-benzylsuccinic acid]",104
9,CC(C)[C@@H](O)CC[C@@H](C)[C@H]1CC[C@H]2[C@@H]3CC=C4C[C@@H](O)CC[C@]4(C)[C@H]3CC[C@]12C [24(S)-Hydroxycholesterol],104
10,Cc1ccc2nc(NCCN)c3ncc(C)n3c2c1,56.1
11,Cc1nc(N)sc1-c1ccnc(Nc2ccc(N3CCOCC3)cc2)n1,93.4
12,Cc1ccnc(NS(=O)(=O)c2ccc(NC(=O)Nc3ccc(S(=O)(=O)Nc4nccc(C)n4)cc3)cc2)n1,96.2
13,Cc1ncc(-c2ccnc(Nc3ccc(S(C)(=O)=O)cc3)n2)n1C(C)C,55.9
14,"C[C@]12CC[C@@H](O)C[C@@H]1CC[C@@H]1[C@@H]2CC[C@]2(C)C=CC[C@@H]12 [3a, 5a-Androstenol]",97.3
15,CN(C)CCCn1cc(C2=C(c3c[nH]c4ccccc34)C(=O)NC2=O)c2ccccc21,90.7 and 79.3
16,Cn1cc(C2=C(c3cn(CCCSC(=N)N)c4ccccc34)C(=O)NC2=O)c2ccccc21 [Ro 31-8220 mesylate],62.4
17,Cn1cc(C2=C(c3cn(CCCSC(=N)N)c4ccccc34)C(=O)NC2=O)c2ccccc21 [Ro 31-8220 Mesylate],30.3
18,Cn1cc(C2=C(c3ccc(Cl)cc3Cl)C(=O)NC2=O)c2ccccc21,104 and 106
19,CC(=O)C1=C(O)C=C2Oc3c(C(C)=O)c(O)c(C)c(O)c3[C@]2(C)C1=O [Usnic acid],101
20,CC(=Nc1ccccc1N)c1c(C)cc(=O)n(O)c1O,95.7
21,COc1cccc(-c2cc(NCc3ccc4c(c3)OCO4)nc(N)n2)c1,92.3
22,CNCCN1CCC(OCc2ccccc2)CC1,111
23,Nc1ccccc1NC(=O)CCCCCCC(=O)Nc1ccccc1,92.9
24,O=C(CCCCCCC(=O)Nc1ccccc1)NO [Vorinostat],41.9
25,O=C(CCCCCCC(=O)Nc1cccnc1)NO [Pyroxamide],65.9
